A short description of assay [1]: qHTS of pediatric cancer cell lines to identify multiple opportunities for drug repurposing: Primary screen for LAN-5 cells (AID 1347100). Note: potency is the fitted concentration of half-maximal effect. The gist of the method:
(§1)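 Cells (500-1,000/well) in growth media were settled 5 h at 37 degrees C, then given compounds for 48 h. Viability was read as CellTiter-Glo luminescence. Primary runs used MIPE at 11 points (0.78 nM-46 µM) and NPC at 8 points (0.59 nM-46 µM); follow-ups used 11 points.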
On the technique in general: Quantitative high-throughput screening tests each substance at several concentrations.

Assay [2] can be described thus: qHTS of pediatric cancer cell lines to identify multiple opportunities for drug repurposing: Primary screen for BT-12 cells (AID 1347101). Note: nearly all actives have a fitted effect of over 25% in size. Note: potency is the fitted concentration of half-maximal effect. The method, boiled down:
(§2)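 Cells (500-1,000/well) rested 5 h, then received compounds for 48 h; metabolically active cells were measured by CellTiter-Glo luminescence. Final concentrations spanned up to 46 µM (MIPE, 11-point) or 0.59 nM-46 µM (NPC, 8-point) in primary screens, 11-point in follow-ups.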

A short description of assay [3]: qHTS of pediatric cancer cell lines to identify multiple opportunities for drug repurposing: Primary screen for Rh18 cells (AID 1347102). Note: nearly all actives have a fitted effect of over 65% in size. Note: potency is the fitted concentration of half-maximal effect. The gist of the method: as §1
Assay [4] can be described thus: qHTS of pediatric cancer cell lines to identify multiple opportunities for drug repurposing: Primary screen for MG 63 (6-TG R) cells (AID 1347105). Note: nearly all actives have a fitted effect of over 50% in size. Note: potency is the fitted concentration of half-maximal effect. The method, boiled down:
(§3)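 Quantitative HTS format: each compound titrated (MIPE 11 points from 0.78 nM, NPC 8 points from 0.59 nM) onto cells plated 5 hours earlier. After 48 h at 37 degrees C, CellTiter-Glo luminescence was recorded.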

A short description of assay [5]: qHTS of pediatric cancer cell lines to identify multiple opportunities for drug repurposing: Primary screen for control Hh wild type fibroblast cells (AID 1347106).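 Note: series mostly up to about 46 µM; a drop in luminescence marks cytotoxicity and a rise apparent proliferation; nearly all actives have a fitted effect of over 55% in size.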 The gist of the method: as §1
A short description of assay [6]: qHTS of pediatric cancer cell lines to identify multiple opportunities for drug repurposing: Primary screen for Rh41 cells (AID 1347108). Note: nearly all actives have a fitted effect of over 70% in size. Note: potency is the fitted concentration of half-maximal effect. The method, boiled down: as §3
A short description of assay [7]: qHTS of pediatric cancer cell lines to identify multiple opportunities for drug repurposing: Primary screen for OHS-50 cells (AID 1347103). Note: nearly all actives have a fitted effect of over 40% in size. Note: potency is the fitted concentration of half-maximal effect. The gist of the method: as §2
A short description of assay [8]: qHTS of pediatric cancer cell lines to identify multiple opportunities for drug repurposing: Primary screen for Rh30 cells (AID 1347107). Note: nearly all actives have a fitted effect of over 75% in size. Note: potency is the fitted concentration of half-maximal effect. The gist of the method:
as §1

Assay [9] can be described thus: qHTS of pediatric cancer cell lines to identify multiple opportunities for drug repurposing: Primary screen for RD cells (AID 1347104). Note: nearly all actives have a fitted effect of over 55% in size. Note: potency is the fitted concentration of half-maximal effect. The method, boiled down: as §3

From PubChem BioAssay (NCATS) come the findings set out here.

Inconclusive results are not listed. Activity calls are given as the source filed them. Calls come from the whole dose curve; as a rule, active = well fitted curve in the direction sought with a large enough effect; inconclusive = small, poorly fitted or top-dose-only effect, or another doubt; inactive = no such curve, though single readings can be large; an effect the other way counts as inactive or inconclusive.

Regarding `Cc1cnc(-c2cc(N3CCN(C(=O)CCS(C)(=O)=O)CC3)ncc2Cl)c(C)c1`, the Potency result in assay [1], in assay [2], in assay [3], in assay [4], in assay [5] and in assay [6] was “inactive” each time.
Regarding `CC1CNc2c(cccc2S(=O)(=O)N[C@@H](CCCN=C(N)N)C(=O)N2CC[C@@H](C)C[C@@H]2C(=O)O)C1` (stereo partly specified), the Potency in [1] was 9.35 µM (active). In addition, the Potency result in assay [3], in assay [7], in assay [4], in assay [8] and in [6] was “inactive” throughout.
In the case of `CCC[C@H](Nc1nc(-c2ccc(NC(=O)NCC)c(OC)c2)ncc1C)c1cccnc1`, the Potency in assay [1] is 0.0105 µM (active); in [2], 0.0109 µM (active); in [7] it was 0.0137 µM (active). Besides, the Potency result in [3], in assay [4], in assay [5] and in assay [8] was “inactive” throughout.
On to `CN(C)c1nc(Cc2ccc(NC(=O)c3ccc(C(F)(F)F)cc3)cc2)nc(N(C)C)c1CC(=O)O`, for which the Potency result in assay [1], in assay [2], in [7], in assay [9], in [4] and in [5] was “inactive” throughout. For the same compound, the Potency result in assay [8] and in assay [6] was “inactive” in each case.
In the case of `CO[C@H]1/C=C\O[C@@]2(C)Oc3c(C)c(O)c4c(O)c(c(C=NN5CCN(C6CCCC6)CC5)c(O)c4c3C2=O)NC(=O)C(C)=CC=C[C@H](C)[C@H](O)[C@@H](C)[C@@H](O)[C@@H](C)[C@H](OC(C)=O)[C@H]1C`, the Potency in [1] is 0.001 µM (active); in [2], 0.137 µM (active); in assay [9], 0.209 µM (active); in [4] it was 0.59 µM (active); in assay [6], 0.148 µM (active).
On to `O=C(Nc1ncc(SCCN2CCCC2)s1)[C@]1(c2ccc(S(=O)(=O)C3CC3)cc2)C[C@@H]1C1CCCCC1`, for which the Potency in [1] was 23.5 µM (active); in assay [3] it was 20.9 µM (active); in assay [7], 24.3 µM (active); in assay [4] it was 29.6 µM (active); in assay [8], 20.9 µM (active); in assay [6], 18.7 µM (active). Also, the Potency result in assay [5] is “inactive”.
Regarding `NC(=O)c1ncn([C@@H]2O[C@H](CO)[C@@H](O)[C@@H]2O)n1`, the Potency result in assay [1], in assay [3], in assay [7], in assay [9], in assay [4] and in assay [5] was “inactive” in each case. Also, the Potency result in [8] and in assay [6] was “inactive” in each case.
As for `C[C@@H]1[C@H](C)CC[C@]2(C(=O)O)CC[C@]3(C)C(=CC[C@@H]4[C@@]5(C)CC[C@H](O)C(C)(C)[C@H]5CC[C@]43C)[C@@H]12`, the Potency in assay [1] is 0.303 µM (active). For the same compound, the Potency result in [2], in assay [3], in [9], in assay [4], in assay [5] and in [8] was “inactive” each time.
For the compound `CC(C)(CO)[C@@H](O)C(=O)NCCC(=O)O`, the Potency entry in [1], in assay [2], in assay [3], in assay [9], in assay [4] and in [5] was “inactive” in each case. Also, the Potency result in [8] and in assay [6] was “inactive” throughout.
As to `Fc1ccc(C(c2ccc(F)cc2)N2CCN(CC=Cc3ccccc3)CC2)cc1`, the Potency result in [1], in assay [3], in [7], in assay [9], in [4] and in assay [5] was “inactive” each time. In addition, in [8], the Potency result was “inactive”.
As to `CN1CC(=O)N2C(Cc3c([nH]c4ccccc34)[C@H]2c2ccc3c(c2)OCO3)C1=O` (stereo partly specified), the Potency result in assay [1], in assay [2], in assay [9], in assay [5] and in [8] was “inactive” throughout.
As to `COc1cc(Cl)cn2c(-c3cccc(NC4CNC4)n3)cnc12`, the Potency was 16.6 µM (active) in assay [1] and 12.2 µM (active) in assay [7]. Further, the Potency entry in assay [3], in assay [9] and in [5] was “inactive” throughout.
Consider `O=S(=O)(NCCNCC=Cc1ccc(Br)cc1)c1cccc2cnccc12`, for which the Potency was 20.9 µM (active) in [1], 21.7 µM (active) in assay [2], 18.7 µM (active) in assay [9] and 14.8 µM (active) in assay [4]. Moreover, the Potency entry in [5] is “inactive”.
Turning to `CC(=O)O[C@]1(C(C)=O)CC[C@H]2[C@@H]3C=C(Cl)C4=CC(=O)[C@@H]5C[C@H]5[C@]4(C)[C@@H]3CC[C@@]21C`, the Potency in assay [2] and in assay [7] was 3.43 µM (active) each time. Moreover, the Potency entry in assay [3] is “inactive”.
Take `C=CCc1cccc(C=NNC(=O)CN2CCN(Cc3ccccc3)CC2)c1O`: the Potency in assay [2] was 24.3 µM (active); in assay [9], 16.6 µM (active); in assay [4], 18.7 µM (active); in assay [6], 18.7 µM (active).
In the case of `NC(N)=Nc1nc(CSCCC(N)=NS(N)(=O)=O)cs1`, the Potency entry in assay [2], in assay [3], in assay [4] and in [5] was “inactive” each time.
Regarding `CC=C(C(=CC)c1ccc(O)cc1)c1ccc(O)cc1`, the Potency result in assay [3] and in assay [8] was “inactive” throughout. In addition, the Potency in assay [7] was 27.3 µM (active); in [4] it was 18.7 µM (active).
Turning to `CN(C)CCOc1ccc(-c2nc(-c3ccc4c(c3)CCC4=NO)c(-c3ccncc3)[nH]2)cc1`, the Potency in assay [2] is 27.3 µM (active); in [9], 18.7 µM (active); in assay [8] it was 18.7 µM (active); in assay [6] it was 23.5 µM (active).
On to `O=C(O)c1nc(=O)[nH]c(=O)[nH]1`, for which the Potency entry in [2], in assay [3], in assay [7], in [4], in [5] and in assay [8] was “inactive” each time. For the same compound, the Potency result in assay [6] is “inactive”.
Turning to `CCCCCCCCCCCCCC(=O)N[C@H](CO)[C@H](O)c1ccc([N+](=O)[O-])cc1`, in assay [2], the Potency is 24.3 µM (active). Further, the Potency result in assay [3], in assay [7], in assay [5], in [8] and in assay [6] was “inactive” throughout.
For the compound `Cc1cccc(Nc2nc(N[C@@H]3CCCC[C@H]3N)ncc2C(N)=O)c1`, the Potency was 20.9 µM (active) in assay [3]; 7.69 µM (active) in assay [7]; 16.6 µM (active) in assay [9]; 14.8 µM (active) in assay [4]; 11.8 µM (active) in assay [6]. The Potency entry in assay [5] was “inactive”.
As to `OC1CCC(Nc2ncc3nc(Nc4c(F)cc(F)cc4F)n([C@@H]4CCOC4)c3n2)CC1` (stereo partly specified), the Potency result in assay [2], in [3], in assay [4], in assay [5] and in assay [6] was “inactive” each time.
Consider `COc1ccc(CCN(C)CCCOc2ccc(S(=O)(=O)c3[nH]c4ccccc4c3C(C)C)cc2)cc1OC`, for which the Potency in assay [1] was 23.5 µM (active). The Potency result in assay [4] and in [8] was “inactive” throughout.
As for `CN1C(=O)C[C@H](C(=O)N[C@@H](Cc2cnc[nH]2)C(=O)N2CCC[C@@H]2C(N)=O)NC1=O`, the Potency result in assay [3], in [7], in assay [4], in [5] and in assay [8] was “inactive” throughout.
Consider `CC1=C(CC(=O)O)c2cc(F)ccc2C1=Cc1ccc(S(C)=O)cc1` (stereo unspecified), for which the Potency in assay [1] is 26.4 µM (active). The Potency entry in assay [8] was “inactive”.
Turning to `CC1=C(C(=O)Nc2cc3cn[nH]c3cc2F)C(c2ccc(C(F)(F)F)cc2)CC(=O)N1` (stereo unspecified), the Potency result in [2], in assay [3], in [7], in assay [9], in assay [5] and in [6] was “inactive” each time.
`CO[C@H]1O[C@@H]2O[C@@]3(C)CC[C@@H]4[C@@H](C)CC[C@@H]([C@H]1C)[C@@]24OO3`: in [1], the Potency is 20.9 µM (active). Also, the Potency result in [4] and in [6] was “inactive” throughout.
As for `CC(C)C[C@@H](N)[C@H](O)C(=O)N[C@H](C(=O)N[C@H](C(=O)N[C@@H](CC(=O)O)C(=O)O)C(C)C)C(C)C`, the Potency entry in assay [2], in [3], in assay [9] and in [4] was “inactive” each time.
Turning to `NCC1CCC(C(=O)O)CC1` (stereo unspecified), the Potency result in assay [2], in assay [3], in [7], in assay [4], in assay [5] and in assay [6] was “inactive” each time.
With `O=S(=O)(O)c1ccc2cc(N=Nc3cc(S(=O)(=O)O)c4cccnc4c3O)ccc2c1`, the Potency result in assay [1] and in assay [5] was “inactive” each time.
Regarding `CCNC(=O)CCCC=CC[C@@H]1[C@H](C=CC(O)CCc2ccccc2)[C@@H](O)C[C@@H]1O` (stereo partly specified), the Potency entry in [3], in assay [7], in [9], in [4] and in assay [5] was “inactive” in each case.
On to `CCOC(=O)[C@H]1O[C@H]1C(=O)N[C@@H](CC(C)C)C(=O)NCCC(C)C`, for which the Potency entry in assay [3], in [7], in assay [4] and in assay [5] was “inactive” in each case.
On to `Clc1ccc(C2(c3ccc(-c4cn[nH]c4)cc3)CCNCC2)cc1`, for which the Potency result in assay [2] and in assay [5] was “inactive” throughout. Also, the Potency in assay [9] is 26.4 µM (active); in [4], 5.9 µM (active).
